Results from the supplement of paper PMC3545927.
The list shows a part of the results. How many sequences the whole screen found active is unknown.

Molecular target: furin, P09958
Test: furin cleavage Z-score vs untreated control; higher = more cleavage, active = 3.5 or more, inactive = 1 or less, 8 variable residues between constant flanks
Experimental: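 Multiplexed peptide-cDNA fusion cleavage assay. 8-mer variable peptides flanked by constant Cys-Ala (N-term) and Ala-Gly-Asn-Ala-Ser-Ala-Ser-Ala (C-term) and conjugated to a cDNA oligonucleotide were bead-immobilised via the N-terminus. They were treated with purified furin at a 1:10 enzyme:substrate ratio in 50 mM HEPES pH 7.5, 1 mM CaCl2, 100 mM NaCl for 7.5, 15 or 30 min. Released cDNA was counted by next-generation sequencing, and log counts versus no-furin controls were lowess-adjusted and converted to robust Z-scores.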

furin, P09958, sequence (P09958 whole entry): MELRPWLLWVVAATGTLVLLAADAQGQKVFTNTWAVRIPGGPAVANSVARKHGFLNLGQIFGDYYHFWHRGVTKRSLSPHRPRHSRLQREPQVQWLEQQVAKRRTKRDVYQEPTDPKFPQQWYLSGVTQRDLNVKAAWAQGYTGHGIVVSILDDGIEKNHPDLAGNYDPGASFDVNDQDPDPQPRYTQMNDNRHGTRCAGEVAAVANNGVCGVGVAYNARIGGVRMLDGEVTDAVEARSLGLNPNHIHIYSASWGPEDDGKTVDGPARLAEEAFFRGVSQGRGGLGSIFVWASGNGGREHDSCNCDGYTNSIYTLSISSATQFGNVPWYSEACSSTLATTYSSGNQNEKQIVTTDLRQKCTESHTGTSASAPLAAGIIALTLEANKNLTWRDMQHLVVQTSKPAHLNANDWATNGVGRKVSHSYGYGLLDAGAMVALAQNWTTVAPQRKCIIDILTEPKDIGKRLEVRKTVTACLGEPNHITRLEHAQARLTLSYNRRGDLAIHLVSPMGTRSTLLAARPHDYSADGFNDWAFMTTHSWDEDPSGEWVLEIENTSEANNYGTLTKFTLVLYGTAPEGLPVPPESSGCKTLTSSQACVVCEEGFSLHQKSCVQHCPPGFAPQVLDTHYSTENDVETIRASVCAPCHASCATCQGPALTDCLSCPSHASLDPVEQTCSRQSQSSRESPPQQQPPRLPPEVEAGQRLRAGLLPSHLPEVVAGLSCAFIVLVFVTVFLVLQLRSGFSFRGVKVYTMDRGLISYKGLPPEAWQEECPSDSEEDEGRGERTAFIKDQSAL

Sequence | furin cleavage Z-score (7.5 min) | furin cleavage Z-score (15 min) | furin cleavage Z-score (30 min)
CAMEECGQHLAGNASASA [HC22] | 0.622 (inactive) | 0.186 (inactive) | 1.5
CARAAICGKYAGNASASA [HC1629] | -0.897 (inactive) | -0.988 (inactive) | -0.655 (inactive)
CARSKRKKEVAGNASASA [FS-2304] | 1.21 | -0.317 (inactive) | -0.337 (inactive)
CARSKRRKYVAGNASASA [FS-3170] | -1.22 (inactive) | -0.271 (inactive) | 0.492 (inactive)
CARSKRAQTQAGNASASA [FS-2807] | 3.83 (active) | 4.65 (active) | 3.76 (active)
CARDKRWVKYAGNASASA [FS-2652] | 0.63 (inactive) | 2.15 | 6.84 (active)
CARSKRASYVAGNASASA [FS-2808] | 5.25 (active) | 9.12 (active) | 8.21 (active)
CARDKRSALQAGNASASA [FS-1945] | 8.56 (active) | 10.4 (active) | 8.42 (active)
CARDKKSLLQAGNASASA [FS-2133] | 0.497 (inactive) | 0.302 (inactive) | -0.611 (inactive)
CARDKRLAYSAGNASASA [FS-3217] | -0.235 (inactive) | -0.255 (inactive) | 0.271 (inactive)
CARSYRYALQAGNASASA [FS-3101] | 2.16 | -0.873 (inactive) | -0.277 (inactive)
CARSKRREMQAGNASASA [FS-3207] | 0.975 (inactive) | 0.582 (inactive) | 0.62 (inactive)
CADPMEECSQAGNASASA [HC1819] | 0.273 (inactive) | -1.88 (inactive) | -0.65 (inactive)
CAELEVPCHRAGNASASA [HC2445] | 0.172 (inactive) | 0.852 (inactive) | 0.435 (inactive)
CAMGFSYDTRAGNASASA [HC1478] | -0.658 (inactive) | -1.06 (inactive) | -0.421 (inactive)
CATTMCSGSWAGNASASA [HC1866] | -0.934 (inactive) | -1.58 (inactive) | -0.286 (inactive)
CAVVCCSMSVAGNASASA [HC2090] | -0.627 (inactive) | 0.955 (inactive) | 1.16
CARSKRIWLDAGNASASA [FS-1929] | 0.312 (inactive) | 0.0956 (inactive) | 0.362 (inactive)
CARSKRRDANAGNASASA [FS-2306] | -0.438 (inactive) | 0.401 (inactive) | 2.07
CARDKRKLGAAGNASASA [FS-1691] | -0.964 (inactive) | 0.648 (inactive) | 1.45
CARSKRGTEDAGNASASA [FS-3084] | 8.96 (active) | 9.33 (active) | 8.39 (active)
CARDKRKQRQAGNASASA [FS-2205] | 1.77 | 4.76 (active) | 3.43
CARSKRVLWDAGNASASA [FS-2525] | -1.38 (inactive) | -1.33 (inactive) | -0.22 (inactive)
CARSKRALENAGNASASA [FS-2523] | 9.22 (active) | 11 (active) | 8.18 (active)
